NPR1 antag: Natriuretic polypeptide receptor (hNpr1) antagonism - Primary qHTS; HEK293 hNpr1 GloSensor cGMP, ANP-stimulated luminescence; Potency, µM (top dose mostly 46.3 µM), for inactives: at the highest dose activity change, negative = inhibition, actives largely listed as inhibitors; hit rate 1.6% among 76,000; AID 1347048, 2019; calls by dose curve; note: nearly all actives have a fitted effect of over 60% in size
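HEK293 cells stably expressing human Npr1 and cGMP GloSensor pGS-40F, loaded 2 h with 2% GloSensor reagent, given compound 30 min at room temperature. Luminescence read before and 20 min after 0.1 nM hNppA.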
GPT2 inhibitor: Primary qHTS assay for inhibitors of Glutamate pyruvate transaminase 2 (GPT2). Alanine aminotransferase 2 (Homo sapiens), Q8TD30. Recombinant GPT2, coupled pyruvate oxidase/HRP Amplex Red fluorescence. Potency, µM (highest dose often 57.7 µM), without a hit: top-dose activity change, negative = inhibition, actives largely listed as inhibitors. hit rate 0.25% among 100,000; active = well fitted inhibition curve with a large enough effect; inconclusive = small, poorly fitted or top-dose-only effect; note: nearly all actives have a fitted effect of over 60% in size
Target sequence (Q8TD30 whole entry, looked up): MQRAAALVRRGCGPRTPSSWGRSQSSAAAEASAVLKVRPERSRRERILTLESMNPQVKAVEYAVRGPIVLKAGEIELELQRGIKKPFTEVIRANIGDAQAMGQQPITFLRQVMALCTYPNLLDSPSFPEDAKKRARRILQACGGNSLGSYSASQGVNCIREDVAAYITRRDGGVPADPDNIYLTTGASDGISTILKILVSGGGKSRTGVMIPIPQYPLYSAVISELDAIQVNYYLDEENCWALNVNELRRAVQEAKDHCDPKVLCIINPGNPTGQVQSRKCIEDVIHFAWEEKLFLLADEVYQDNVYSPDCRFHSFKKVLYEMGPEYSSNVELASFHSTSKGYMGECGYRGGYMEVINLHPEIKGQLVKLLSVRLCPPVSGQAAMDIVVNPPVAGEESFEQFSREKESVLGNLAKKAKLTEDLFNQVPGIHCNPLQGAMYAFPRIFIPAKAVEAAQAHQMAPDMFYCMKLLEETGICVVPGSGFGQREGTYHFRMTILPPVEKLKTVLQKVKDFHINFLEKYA
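Fluorescence read-out: pyruvate from GPT2 turnover coupled to pyruvate oxidase, HRP and Amplex Red (0.2mM ThPP, 0.2U/mL PO and HRP, 50uM Amplex final). Substrates 250uM a-KG, 2mM L-alanine; enzyme 10ng/uL; 30 min RT.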
The depositor's hits bear a star; i = inactive; ? = inconclusive; nt = not tested or not shown; ! = a repeat was not active; [ ] = another dose, or the depositor's remark. This excerpt belongs to a sample that is enriched for hits. % is set by controls: 0 for no effect and ±100 for the full control effect; potency is the fitted concentration of half-maximal effect.

SMILES | NPR1 antag | GPT2 inhibitor
Cc1ncccc1C(=O)N1CC(Oc2ccc(-c3nc(-c4ccccc4)no3)cc2)C1 | ? | i
COc1cc(N2CCC(O)CC2)ccc1Nc1nc(Nc2ccccc2S(=O)(=O)C(C)C)c2[nH]cnc2n1 | nt | 18µM*
C=CC(=O)Nc1cccc(Oc2nc(Nc3ccc(N4CCN(C)CC4)cc3)ncc2Cl)c1 | nt | -11%
COc1cccc(CN2CCCCCCNC(=O)[C@@H]3C[C@@H](C(=O)N4CCc5ccccc5C4)C[C@@H]32)c1 | -11% | -5%
Cc1noc(-c2cn(C3CCN(C(=O)COc4ccccc4)C3)nn2)n1 (stereo not drawn) | -1% | i
COc1ccc(CN2C(=O)CO[C@H](c3ccc(NS(=O)(=O)c4ccccc4)cc3)[C@H]2CO)cc1 | -2% | -3%
CC(=O)Nc1ccc(C(=O)N2CCCC(c3nc(C)ncc3-c3cccc(C)c3)C2)cc1 (stereo not drawn) | 4% | 3%
O=C(NCc1ccccn1)C1CCN(c2nccc(-c3cccnc3)n2)CC1 | -1% | ?
O=C(c1cccc(F)c1)N1CCC(Cc2nc(-c3cnccn3)no2)CC1 | -2% | -7%
O=C(c1ccccc1Cl)N1CCC(n2cc(-c3nc(-c4ccccc4)no3)nn2)CC1 | ? | i
CCC(C)NC(=O)C(NC(=O)c1ccccc1Cl)C1CCN(C(=O)c2cccc(OC)c2)CC1 (stereo not drawn) | -11% | i
O=C(Nc1ccc(Cl)cc1)N1CCn2c(nn(-c3ccc(C(F)(F)F)cc3)c2=O)C1 | ? | 4%
O=C(c1ccncc1)N1CC(N(CC2CC2)C2CCOCC2)C1 | nt | i
COc1ccc(C(=O)N2CC[C@@H]3COCCN(Cc4ccncc4)[C@@H]3C2)c(OC)c1 | nt | -1%
O=C(CCC1CCCC1)N1CCN(C(=O)N2CC3CC(C2)[C@H]2CCCC(=O)N2C3)CC1 (stereo partly drawn) | 3% | 0%
O=C(Cc1ccc(Cl)cc1)N1CCC2(CC1)CC(O)CCO2 (stereo not drawn) | -1% | i
CCNC(=O)c1cc2n(n1)CC(c1ccc(Br)cc1)OC2 (stereo not drawn) | -18% | i
COc1ccc(NC(=O)N2CCc3c(C(=O)NCCCN4CCCC4=O)cccc32)cc1 | 11µM* | 0%
COc1ccc(-c2cc3c(=O)n(CCNC(=O)c4cccc5[nH]ccc45)ccn3n2)cc1 | -22% | i
COc1cccc(Nc2nc(-c3ccccc3)no2)c1 | 8.9µM* | 1%
Cc1[nH]ncc1CNC(=O)CN1CCCc2nc(-c3ccccc3)ncc2C1=O | -1% | i
Cn1nc(C(=O)NCc2cccnc2)c2c1CN(C(=O)C1CCCCC1)C2 | nt | -23%
CC(C)c1nc(-c2ccc(OC3CCN(C(=O)Cc4ccccc4F)C3)cc2)no1 (stereo not drawn) | nt | 1%
Cc1ccc(NC(=O)N2CCc3c(C(=O)NC(C)C)cccc32)cc1 | 0.56µM* | i
CC(C)NC(=O)c1nc(C(C)(C)C)c2cnccn12 | nt | i
SMILES | NPR1 antag | GPT2 inhibitor
C[C@@H]1CN(C(=O)c2ccccc2C#N)CC[C@@]1(O)C1CCOCC1 | 6% | i
NC(=O)c1cccc2[nH]c([C@H]3CCN(Cc4cccc(Cl)c4)C3)nc12 | ? | i
N#Cc1cccc(C(=O)N2CCNc3cnc(Nc4cccc(F)c4)nc3C2)c1 | 28µM* | i
COc1ccc(NC(=O)O[C@@H]2CO[C@H]3[C@@H]2OC[C@@H]3NCc2ccc(-c3ccccc3)cc2)cc1 | 5.6µM* | -15%
O=C(c1cccs1)N1CCCCCC1c1nc(C2CC2)no1 (stereo not drawn) | -11% | 0%
CCC(=O)Nc1ccc(-c2c(-c3cc(OC)cc(OC)c3)nn(-c3ccc(C)cc3)c2OC(C)=O)cc1 | -21% | 6.3µM*
O=C(Cc1cccc(Cl)c1)N1C[C@@H](CO)[C@H](c2ccncc2)C1 | 1% | i
COc1ccc(NC(=O)c2cc3n(n2)CC(c2ccc4c(c2)OCO4)OC3)cc1 (stereo not drawn) | 11µM* | i
O=C(c1cccc2c1CCN2C(=O)Nc1ccccc1)N1CCN(c2ccccc2)CC1 | -24% | i
O=C(C1CCC1)N1CCC2(CC1)CC(Cc1nc(C3CC3)no1)CCO2 (stereo not drawn) | -17% | -6%
COc1cccc(CN2CCc3nc(C(=O)NCC4CC4)oc3CC2)c1 | -30%[70.6 µM] | 3%[88.5 µM]
O=C(Nc1ccccc1)N[C@H]1CO[C@H]2[C@@H]1OC[C@H]2OC(=O)Nc1ccc(Oc2ccccc2)cc1 | 7.9µM* | 0%
CC1(COc2cccnc2)COc2ccc(C(=O)Nc3cccc(Cl)c3)cc2N1 (stereo not drawn) | 28µM* | ?
O=C(NCc1ccccc1Cl)C1CCCN(c2ccnc3ccnn23)C1 (stereo not drawn) | nt | -13%[88.5 µM]
O=C(CCc1ccsc1)N1CCC2(CCCN(Cc3cccnc3)C2=O)C1 (stereo not drawn) | 5% | -11%
O=C(NC1CCCN(c2cc(-c3ccccc3)[nH]n2)C1)c1cc(Cl)ccc1F (stereo not drawn) | -20% | -8%
Cc1ccc(S(=O)(=O)N2CCC(OC3CCN(Cc4ccccc4)CC3)CC2)cc1C | -22% | i
FC(F)(F)c1cccc(-c2noc(-c3ccc(NCCN4CCOCC4)nc3)n2)c1 | 11µM* | i[11.5 µM]
COc1ccccc1C(=O)N1CCCCC1c1noc(COc2ccc(C)cc2)n1 (stereo not drawn) | -4% | 3%
CN(Cc1ccccc1)Cc1cn([C@H]2CO[C@H]3[C@@H]2OC[C@@H]3NS(=O)(=O)c2cccc3cccnc23)nn1 | -1% | 4.5µM*
CNC(=O)c1cccc(-c2cnc(NC(=O)Cc3ccccc3)c3c2CCO3)c1 | 8.9µM* | -5%[88.5 µM]
Cc1ccccc1N(C)C1CN(Cc2ccccc2)C1 | -8%[70.6 µM] | ?
O=C(c1cc2n(n1)CC(c1ccc(Cl)cc1)OC2)N1CCN(c2ccccc2)CC1 (stereo not drawn) | 20µM* | 1%
CN(C)Cc1nnc(C2CC(NC(=O)c3ccc4scnc4c3)C2)n1C (stereo not drawn) | -6% | 5.6µM*!
O=C(CN1C(=O)NC(c2ccc(Cl)cc2)C2=C1COC2=O)Nc1cccc(F)c1 (stereo not drawn) | -17% | i
SMILES | NPR1 antag | GPT2 inhibitor
CCN1CC2(CCC1=O)CCN(C(=O)c1ccc(OC)c(Cl)c1)CC2 | 4% | -7%
COc1ccc(S(=O)(=O)Nc2cccnc2Nc2ccc(O)cc2)cc1 | nt | 22µM*!
O=C(NC[C@H]1Cn2c(-c3ccc(F)cc3)cnc2CO1)c1ccc(Cl)cc1 | 18µM* | 4%[88.5 µM]
OC[C@@H]1CN(c2ccc(-c3nc(-c4cccc(C(F)(F)F)c4)no3)cn2)C[C@H]1CO | -23% | i
COc1ncccc1-c1cccc(COc2ccc3c(cnn3CC[S+](C)(=O)[O-])c2)c1 | 35µM* | 1%[88.5 µM]
Cc1cc(-c2cccc(COc3ccc4c(cnn4CC[S+](C)(=O)[O-])c3)c2)ccn1 | 10µM* | -4%[88.5 µM]
O=C(Nc1cccc(Cl)c1)c1cc2n(n1)CC(c1ccc3c(c1)OCO3)OC2 (stereo not drawn) | -28% | i

Bioassay records (PubChem BioAssay)
